Compound activity (PubChem)
hNpr1 antagonist = human Npr1 receptor antagonism; HEK293 hNpr1 GloSensor cGMP, ANP-stimulated luminescence; Potency, µM (series often up to 46.3 µM), inactives show top-dose activity change, negative = inhibition, usual class: inhibitors; 1.6% of 76,000 active; AID 1347048; calls by dose curve; note: nearly all actives have a fitted effect of over 60% in size
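Compound pre-incubated 30 min at room temperature on GloSensor-loaded HEK293 cells stably carrying hNpr1 and the pGS-40F cGMP biosensor. Stimulation uses hNppA at 0.1 nM final; luminescence is taken at baseline and 20 min post-agonist.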
SNCA expr inh = reduces expression of the alpha-synuclein gene. HEK-293 SNCA-luciferase knock-in, luminescence, 24 h. Potency, µM (top dose mostly 57.2 µM), for the others: at the top dose activity change, negative = inhibition, actives largely listed as inhibitors. 0.17% of 140,000 active. AID 1671194;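 note: plate controls were DMSO cells for no effect and cell-free wells for full effect; nearly all actives have a fitted effect of over 45% in size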
3T3 cytotox = NIH 3T3 cell cytotoxicity | Potency, µM (series often up to 96.7 µM), for the others: top-dose activity change, negative = cytotoxicity, most hits filed as inhibitors | 4.3% of 94,000 active | AID 1345082 | NIH 3T3 viability, CellTiter-Glo ATP luminescence, 48-72 h; note: nearly all actives have a fitted effect of over 55% in size
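ATP-dependent luminescence (CellTiter-Glo) served as the viability signal for NIH 3T3 cells treated with compound for 48 or 72 hr at 37 °C.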
HEK293 tox = kills HEK 293 cells; AID 1345083; Potency, µM (doses to about 115 µM), inactives show at the highest dose activity change, negative = cytotoxicity, hits mostly inhibitors; HEK 293 viability, ATP luminescence (CellTiter-Glo), 48-72 h; 6.6% of 94,000 active; note: nearly all actives have a fitted effect of over 60% in size
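250 HEK 293 cells/well; compound by pintool; incubated 48 or 72 hr at 37 degree Celsius; CellTiter-Glo added, 10 min RT, luminescence imaged.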
HEK293 viab = counter-screen for SNCA expression inhibitors: cell viability; HEK-293-SNCA-luc viability, GF-AFC fluorescence, 24 h; Potency, µM (titrated, usually from 57.1 µM), without a hit: at the top dose activity change, negative = cytotoxicity, actives largely listed as cytotoxic; 0.12% of 150,000 active;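 note: 0% = DMSO-treated cells and -100% = medium-only wells without cells; nearly all actives have a fitted effect of over 30% in size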
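HEK-293-SNCA-luc cells (1500/well) plated 24 h, then exposed 24 h to a dilution series; GF-AFC added 30 min at 37C, fluorescence 405/540 nm; normalised to medium-only and DMSO wells, Hill fit.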
FLuc inh = Photinus pyralis luciferase inhibition. Potency, µM (titrated, usually from 115 µM), most hits filed as inhibitors. purified P. pyralis luciferase, luminescence, biochemical. 2.5% of 76,000 active; note: nearly all actives have a fitted effect of over 65% in size
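FLuc 10nM, D-luciferin 10uM, ATP 10uM, Mg acetate 10mM, Tris acetate pH 7.5, Tween/BSA; cpd qHTS; enzyme added last; CCD luminescence.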
* marks the source's active call; other numbers are inactive results; i = inactive; ? = inconclusive; nt = no result shown; [ ] = another dose, or the depositor's remark. In the library only some 7.2% were active in any assay of this set; here they are far more common. Unless noted, calls come from the whole dose curve; as a rule, active = well fitted curve in the direction sought with a large enough effect; inconclusive = small, poorly fitted or top-dose-only effect, or another doubt; inactive = no such curve, though single readings can be large; an effect the other way counts as inactive or inconclusive. Unless noted, % is set by controls: 0 for no effect and ±100 for the full control effect; potency is the fitted concentration of half-maximal effect.

SMILES	hNpr1 antagonist	SNCA expr inh	3T3 cytotox	HEK293 tox	HEK293 viab	FLuc inh
COc1ccc(CN2Cc3[nH]cnc3C[C@H]2c2nc(-c3ccccn3)no2)cc1	-17.7%[70.6 µM]	58.3%[87.6 µM]	?	?	-1.0%[87.6 µM]	35.5µM*
O=C(NCc1cccc(F)c1)c1cnc2c(c1)N(Cc1ccccc1)CCC2	-3.6%[70.6 µM]	?	?	?	0.3%[87.6 µM]	i
CC(C)(C)c1cc(C[C@H]2CNCC[C@H]2CC(=O)Nc2nccs2)no1	4.6%[70.6 µM]	40.2%[87.6 µM]	?	100µM*	0.0%[87.6 µM]	i
C=CCN(C)C(=O)[C@@H](C)C1CC[C@@]2(C)Cc3sc(NC(=O)C4CC4)nc3[C@@H](C)[C@@H]2[C@H]1O (stereo partly specified)	3.9%	7.0%	-6.3%	i	0.1%	i
Cc1nc2c(c(-c3ccc(O)cc3)n1)CN(Cc1cncs1)CCC2	-1.6%	12.2%	4.0%	2.5%	10.5%	i
CC(=O)N1CCCC(C(=O)N2CCC3(CC2)C(=O)N(C)c2ccccc23)C1 (stereo unspecified)	0.0%	12.5%	1.9%	i	-2.2%	i
O=C(Cc1c[nH]c2ncc(-c3ccc(F)cc3)cc12)N1CCOCC1	?	1.0%[87.6 µM]	?	?	-1.9%[87.6 µM]	56.2µM*
CN1CCN(Cc2ccc(-c3cnc4c(OCc5ccccc5)nccn34)cc2)CC1	?	25.6%[87.6 µM]	?	?	-13.6%[87.6 µM]	31.6µM*
CC(C)(C)c1ccc(NC(=O)O[C@@H]2CO[C@H]3[C@@H]2OC[C@@H]3Nc2nccc(-c3ccc(-c4ccccc4)cc3)n2)cc1	0.4%	-29.6%	39.8µM*	28.2µM*	-16.9%	i
O=C(Nc1ccccc1)c1cc2n(n1)CC(c1ccc3c(c1)OCO3)OC2 (stereo unspecified)	?	2.2%	?	?	-9.7%	?
Cc1noc(C)c1-c1cc2c(cc(-c3ccccc3)n2C)c(-c2ccnn2C)n1	-19.2%[70.6 µM]	17.3%[87.6 µM]	?	35.5µM*	-16.6%[87.6 µM]	i
CCN(CC)C(=O)C[C@@H]1CCNC[C@@H]1Cc1cc(-c2ccccn2)on1	-3.7%[70.6 µM]	4.9%[87.6 µM]	-25.0%[174 µM]	1.1%[172 µM]	-3.2%[87.6 µM]	i
CCC(=O)N1CCN(c2nc3c(s2)CC(C(=O)N2CCCCC2)CC3)CC1 (stereo unspecified)	-4.5%	8.6%	-18.3%	-22.3%	?	i
COc1cccc(N2CCN(C(=O)c3ccc4c(c3)C(O)CCCCCN4C)CC2)c1 (stereo unspecified)	-28.8%	?	?	?	-2.2%	i
COc1ccc(CCNC(=O)CSc2cc(=O)n(C)c3ccccc23)cc1OC	nt	-20.3%	nt	nt	0.9%	nt
CCOc1ccccc1C(=O)Nc1cccc(-c2nnc3n2CCCC3)c1	-1.6%	15.1%	39.8µM*	?	6.3%	i
Cc1ccc(-c2ccccc2CN)c(C)c1	nt	10.7%[87.6 µM]	100µM*	112µM*	0.7%[87.6 µM]	nt
COc1ccc(NC(=O)CC2CCCN(c3cnn(CC4CC4)c(=O)c3)C2)cc1 (stereo unspecified)	0.2%	?	28.2µM*	?	-10.5%	i
CC(=O)N1CCC(N2CC[C@@H](CO)N(C)c3ncccc3C2)CC1	6.2%[70.6 µM]	0.8%[87.6 µM]	44.7µM*	?	4.8%[87.6 µM]	i
CCC(C)NC(=O)c1cc2n(n1)CC(c1ccc3c(c1)OCO3)OC2 (stereo unspecified)	-5.7%	-13.8%	?	?	-2.0%	i
O=C(NC1CCN(c2cc(-c3cccs3)[nH]n2)C1)c1cccc(Cl)c1 (stereo unspecified)	-9.3%	-5.3%	?	39.8µM*	-12.3%	i
CCOc1cc(=O)n2c(c1C(=O)NCc1ccccc1F)CCCCC2	1.4%	5.9%	-2.8%	-5.5%	10.0%	i
O=C(NCCCc1ccccc1)C1CCN(c2ccnc3ccnn23)CC1	nt	-17.1%	?	39.8µM*	-6.6%	nt
O=C1CCN(CC(O)C(F)(F)F)c2cc3c(cc2CN1CC1CC1)OCO3 (stereo unspecified)	nt	nt	?	-9.1%	nt	nt
COc1ccc(Nc2ccnc(N3CCC(C(=O)N4CCOCC4)CC3)n2)cc1	nt	2.2%	-25.1%	-29.7%	-8.2%[12.5 µM]	nt
SMILES	hNpr1 antagonist	SNCA expr inh	3T3 cytotox	HEK293 tox	HEK293 viab	FLuc inh
COc1ccc(-c2cc3c(cn2)CN(Cc2ccccc2)CCN3)cc1OC	-12.8%[70.6 µM]	101.6%[87.6 µM]	44.7µM*	?	-21.0%[87.6 µM]	?
O=C(c1ccccc1)N1CCCN(Cc2ccc3c(c2)OCO3)c2ccccc21	-3.9%	-10.5%	?	35.5µM*	-7.3%	i
Fc1ccccc1-c1cc2c(cn1)CN(Cc1ccncc1)CCN2	?	17.4%[87.6 µM]	?	?	-4.0%[87.6 µM]	70.8µM*
CN(Cc1ccccc1)C(=O)C[C@@H]1CCNC[C@@H]1Cc1cc(COc2ccccc2)on1	-20.3%[70.6 µM]	6.1%[87.6 µM]	28.2µM*	50.1µM*	-2.2%[87.6 µM]	i
COc1ccc(CN2CCC(CO)(CCCc3ccccc3)CC2)c(Cl)c1OC	0.0%	10.1%	?	?	-8.3%	i
CN1C[C@@H](NC(=O)CC(C)(C)CC(=O)O)C[C@H]1c1nc(-c2ccccc2)no1	8.4%[70.6 µM]	47.6%[87.6 µM]	-12.5%[174 µM]	-4.7%[172 µM]	4.9%[87.6 µM]	?
COC1CCN(C(=O)c2ccnc(-c3nnc4ccc(N(C)C)nn34)c2)CC1	6.2%[70.6 µM]	-3.5%[87.6 µM]	44.7µM*	-5.5%[172 µM]	0.1%[87.6 µM]	i
O=C1CC(c2ccccc2)N(C(=O)C2CC2)CCCN(C(=O)Cc2c[nH]c3ccccc23)CCN1 (stereo unspecified)	8.1%	-8.0%	-0.1%	0.5%	6.1%	i
Cc1nn(-c2ccccc2)c2c1C(C1CC1)N(CC1CN(C(=O)C3CCCC3)C1)C2=O (stereo unspecified)	nt	nt	44.7µM*	?	nt	nt
Cc1nn(-c2ccccc2)c2c1C(C(C)C)N(C1CN(C(=O)N(C)C)C1)C2=O (stereo unspecified)	nt	nt	-25.9%	?	nt	nt
CC1=NS(=O)(=O)N(Cc2ccccc2)C=C1C(=O)OCc1noc(-c2ccccc2C)n1	-20.6%	0.3%	?	?	5.4%	i
COC(=O)[C@@H]1Cc2ncn(Cc3ccc(OC)cc3)c2CN1S(=O)(=O)c1ccc(F)cc1	3.2%	-8.5%	79.4µM*	-4.8%	-16.4%	i
O=C(Cc1ccc(F)cc1)Nc1ccc2ncnc(N3CCCC3)c2c1	-4.3%	26.3%	?	?	-3.6%	i
Cc1ccc(C)c(-c2cc3c(=O)n(CCNC(=O)c4ccccc4Cl)ccn3n2)c1	-17.8%	?	35.5µM*	44.7µM*	-26.3%	i
O=C(NCCc1cccnc1)c1ccc(-c2nnc3ccc(NC(=O)C4CCC4)cn23)cc1	-1.0%	75.7%	35.5µM*	?	-0.6%	i
C=C1CCC2C(C)(C)CCCC2(C)C1CC/C(C)=C\CO (stereo unspecified)	nt	nt	nt	nt	-3.6%	nt
O=S(=O)(N[C@H]1[C@H](O)[C@H](O)C[C@@H]1c1ccccc1)c1ccc(C(F)(F)F)cc1	-0.4%[70.6 µM]	-23.1%[87.6 µM]	i	-8.8%[172 µM]	1.0%[87.6 µM]	i
COC(=O)[C@@H]1Cc2c([nH]c3ccccc23)[C@H]2C[C@@H](NCCc3cnc[nH]3)C[C@@H](c3cccc(Cl)c3)N21	0.0%	-12.6%	?	28.2µM*	-11.1%	i
CC(C)n1cc(CN2CCC(Oc3ccc(C(=O)NC4CCCC4)cc3Cl)CC2)cn1	2.6%	?	39.8µM*	?	-18.6%	i
